GAA glycogen mod = inhibitors or activators of human alpha-glucosidase glycogen cleavage. recombinant GAA, glycogen substrate, Amplex Red glucose oxidase fluorescence. AID 2100. Potency, µM (highest dose often 76.4 µM), actives largely listed as inhibitors. actives 0.38% (n = 300,000);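 also: the screen sought inhibitors and activators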
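Recombinant human alpha-glucosidase (4 nM final) hydrolysed bovine liver glycogen (30 ug) for 40 min at 37 C in pH 5.0 citrate/phosphate with 0.01% Tween-20. Released glucose detected by glucose oxidase/Amplex Red, Ex 573/Em 610 nm. Compounds up to 77 uM; AC50 from Hill fits.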
N370S GC mod = N370S glucocerebrosidase modulation, Gaucher chaperone candidate; actives 0.092% (n = 330,000); AID 2101; N370S GC spleen homogenate, 4MU-glucoside fluorescence; Potency, µM (series often up to 59.4 µM), actives largely listed as inhibitors
aGlu spleen mod = inhibits or activates alpha-glucosidase in human spleen homogenate; P10253; human spleen homogenate, 4-MU-alpha-glucoside fluorescence; Potency, µM (series often up to 79.9 µM), hits mostly inhibitors; actives 0.006% (n = 240,000); AID 2112
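AC50 values come from Hill-equation fits of concentration-response data, normalized to no-enzyme and full-activity controls. Enzyme source: 1 ug human spleen homogenate; 1 mM fluorogenic 4-MU glucoside, pH 5.0 citrate buffer, 37 C, 40 min.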
GAA inhib = blocks human lysosomal alpha-glucosidase; P10253; purified human GAA, 4-MU-alpha-glucoside fluorescence; Potency, µM (highest dose often 76.9 µM), actives largely listed as inhibitors; actives 0.005% (n = 200,000); AID 1466
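Fluorescence at Ex 365/Em 440 nm from 4-methylumbelliferone reported enzyme activity after 20 min at room temperature. Reactions used 4 nM enzyme and 400 uM substrate at pH 5.0; curves fitted with the Hill equation.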
GLA spleen mod = inhibits or activates alpha-galactosidase in human spleen homogenate; P06280; human spleen homogenate, 4MU-alpha-Gal fluorescence, 40 min; Potency, µM (highest dose often 80 µM), actives largely listed as inhibitors; actives 0.008% (n = 240,000)
Target sequence (P06280 32-429 limits assumed): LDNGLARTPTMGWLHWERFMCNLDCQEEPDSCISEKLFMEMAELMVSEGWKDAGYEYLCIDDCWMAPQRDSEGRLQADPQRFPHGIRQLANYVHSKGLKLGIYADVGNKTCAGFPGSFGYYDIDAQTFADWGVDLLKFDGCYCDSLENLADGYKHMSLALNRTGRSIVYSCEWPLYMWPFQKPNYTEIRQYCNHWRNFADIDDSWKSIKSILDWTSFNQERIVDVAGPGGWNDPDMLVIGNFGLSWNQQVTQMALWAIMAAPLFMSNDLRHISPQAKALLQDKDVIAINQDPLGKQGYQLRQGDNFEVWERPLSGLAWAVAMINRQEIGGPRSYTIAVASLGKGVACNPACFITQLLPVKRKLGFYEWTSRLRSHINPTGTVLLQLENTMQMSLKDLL
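Human spleen homogenate (1 ug) as enzyme source, 4-methylumbelliferyl-alpha-D-galactopyranoside 1 mM final, citrate/phosphate pH 5.0 with 0.01% Tween-20. Compounds 40 min at 37C, NaOH/glycine stop; fluorescence Ex 365/Em 440, Hill-fit AC50.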
GLA inh pH 4.5 = alpha-galactosidase A (human) inhibition, pH 4.5. P06280. purified enzyme, 4-MU-alpha-Gal fluorescence, pH 4.5. activity change, negative = inhibition, % at 105 µM. 230,000 tested, under 10 active. AID 1467
Numbers stand for hits; - = inactive; ? = inconclusive; . = not tested or not shown; [ ] = another dose, or the depositor's remark. Only some compounds are listed: those with a hit (about 0.43% of all), similar ones and a draw of the others. Calls follow the shape of the dose curve; as a rule, active = well fitted curve in the direction sought with a large enough effect; inconclusive = small, poorly fitted or top-dose-only effect, or another doubt; inactive = no such curve, though single readings can be large; an effect the other way counts as inactive or inconclusive.

SMILES	GAA glycogen mod	N370S GC mod	aGlu spleen mod	GAA inhib	GLA spleen mod	GLA inh pH 4.5
COc1ccc(Cl)cc1NC(=S)N(CCCN1CCOCC1)Cc1cn(C)c2ccccc12	-	6.31µM	-	-	-	-
COc1cc(/C=N/Nc2ccc(Cl)c(C(=O)O)c2)ccc1OC(=O)c1ccccc1F	5.62µM	-	.	.	.	.
CNc1ccc(O)cc1	.	?	-	.	-	.
COc1ccc(O)c(-c2cc(-c3cccs3)[nH]n2)c1	40µM	-[2.35 µM]	-	-	-	-
Oc1ccc(Cl)cc1N=Cc1sc2ccccc2c1Cl	2.8µM	-	-	-	-	-
COc1ccccc1CNc1ccnc(-c2ccccc2Cl)n1	.	?	-	.	-	.
CCOc1cc(-c2nc3ccccn3c2NCC2CCCO2)ccc1O (stereo not drawn)	24.9µM	-	-	-	-	-
CC1=C(C(=O)O)N2C(=O)C(NC(=O)C(N)c3ccccc3)C2SC1 (stereo not drawn)	.	-	-	.	-	-
Cc1cc(C)c2c(-n3cccc3)c(C(=O)NNS(=O)(=O)c3ccc(Br)cc3)sc2n1	18µM	?	-	-	-	-
CC(C)(C)NC(=S)Nc1ccc(Br)cc1	-	-	-	-	-	-
COc1ccc(-c2nc3c(c4c2C[C@H](c2ccccc2)OC4)CN(S(=O)(=O)c2ccc(C#N)cc2)CC3)c(C)c1	.	-[12.8 µM]	-[17.4 µM]	.	-[17.5 µM]	-
O=C(CN1CC(=O)Oc2ccccc21)NCc1ccco1	7.03µM	-	-	-	-	-
CC[C@H](C)[C@H](NC(=O)[C@H](CC(=O)O)NC(=O)[C@H](CC(C)C)NC(=O)[C@H](Cc1cnc[nH]1)NC(=O)[C@H](C)NC(=O)[C@H](Cc1ccccc1)NC(=O)[C@H](Cc1ccc(O)cc1)NC(=O)[C@@H](NC(=O)[C@H](C)NC(=O)[C@H](CCC(=O)O)NC(=O)[C@H](CCC(=O)O)NC(=O)[C@H](CC(=O)O)NC(=O)CCC(=O)O)C(C)C)C(=O)N[C@H](C(=O)N[C@@H](Cc1c[nH]c2ccccc12)C(=O)O)[C@@H](C)CC	.	-	-	.	-	.
CCOc1ccc(N(CC(=O)NCCc2ccc(Cl)cc2)S(=O)(=O)c2c(C)[nH]c(=O)[nH]c2=O)cc1	-	10µM	-	-	-	-
CCCC[C@H]1CCCO[C@@](C(=O)NCc2cc(C)n(C)n2)(C(F)(F)F)C1	.	-	-	.	-	.
Cc1ccc(NC(=S)N/N=C/c2c(C)[nH]c3ccccc23)cc1	28.2µM	?	-	-	-	-
CCC(C)C(N)C(=O)NC(CC(N)=O)C(=O)NC(CC(C)C)C(=O)NC(CCCCN)C(=O)NC(C)C(=O)NC(CC(C)C)C(=O)NC(C)C(=O)NC(C)C(=O)NC(CC(C)C)C(=O)NC(C)C(=O)NC(CCCCN)C(=O)NC(CCCCN)C(=O)NC(C(=O)NC(CC(C)C)C(N)=O)C(C)CC (stereo not drawn)	.	-	-	.	-	.
COc1cc(-c2oc3cc(O)cc(O)c3c(=O)c2O[C@@H]2O[C@H](CO)[C@@H](O)[C@H](O)[C@H]2O)ccc1O	.	-	-	.	-	.
CSCC[C@H](NC(=O)[C@H](CC(C)C)N(C)C(=O)[C@@H]1CCCN1C(=O)[C@H](Cc1ccccc1)NC(=O)[C@H](Cc1ccccc1)NC(=O)CCC(C)N)C(=O)O (stereo partly drawn)	.	-	-	.	-	.
C[C@@H]1/C=C\CC(=O)OC[C@H](C)C(=O)N[C@@H](Cc2ccccc2)C(=O)OC1	.	-[12.8 µM]	-[17.4 µM]	.	-[17.5 µM]	.
CN(C)NC(=O)c1ccsc1NC(=O)c1ccc(S(=O)(=O)N(C)C)cc1	5.62µM	-	-	.	-	-
CC(=O)O[C@@H]1[C@@H](O)CN[C@@H]1Cc1ccccc1	.	-	-	.	-	.
Cc1ccc(Nc2cc(C)nc(-c3ccccc3O)n2)cc1	-	?	-	-	-	-
COc1ccc(C2NC3=C(CCC3)C3(C#N)C4(N=C(N)C23C#N)OCCO4)cc1 (stereo not drawn)	22.2µM	-	-	-	-	-
O=C(N/N=C/C1CC=CCC1)c1cc(Br)ccc1O (stereo not drawn)	?	-	-	-	-	-
SMILES	GAA glycogen mod	N370S GC mod	aGlu spleen mod	GAA inhib	GLA spleen mod	GLA inh pH 4.5
O=C(N/N=C/c1ccc(O)c(O)c1)NC12CC3CC(CC(C3)C1)C2	10µM	-	.	.	.	.
CN[C@@H](CCCN=C(N)N)C(=O)N[C@@H](CCCCN)C(=O)N1CCC[C@H]1C(=O)N[C@@H](Cc1c[nH]c2ccccc12)C(=O)N[C@H](C(=O)N[C@H](CC(C)C)C(=O)O)C(C)(C)C	.	-	-	.	-	.
CSc1cccc(-n2cc(-c3ccc4c(c3)OCO4)[nH]c2=O)c1	35.2µM	-	-	-	-	-
Brc1ccc2nc(-c3cccs3)c(NCC3CCCO3)n2c1 (stereo not drawn)	6.31µM	?	-	-	-	-
C=CCn1c(-c2csc(-c3ccccc3)n2)n[nH]c1=S	-	-	-	-	-	-
Cc1sc2nc(N)sc2c1C	17.6µM	-	-	-	-	-
COc1cc(SC)ccc1C(=O)N1CCN(c2ccccc2)CC1	-	-	-	-	-	-
CNC(=O)c1c(NC(=O)c2ccco2)sc2c1CCCC2	-	-	.	.	.	.
NC(C(=O)O)c1cc(O)cc(O)c1 (stereo not drawn)	.	-	-	.	-	.
O=C1NC(=O)c2c1c(-c1ccccc1)cc1[nH]c3ccc(O)cc3c21	.	-	-	.	-	.
COc1c(-c2ccc(O)c(O)c2)oc2cc(O)cc(O)c2c1=O	35.5µM	-	-	.	-	-
Nc1ccc(NC(=O)NC2CCCCC2)cc1	18µM	-	-	-	-	-
C/C(=N\Nc1ccc(C(=O)O)cc1)c1ccc2c(c1)Nc1ccccc1S2	11.2µM	-	-	.	-	-
COc1ccc(NC(=S)N2CCCC(c3nc4ccc(C)cc4[nH]3)C2)c(OC)c1 (stereo not drawn)	15.7µM	-	-	-	-	-
Cc1ccc(-n2c(=O)c3ccc(C(=O)NCc4ccco4)cc3n(Cc3ccccc3Cl)c2=O)cc1	-	.	.	.	.	.
O=C1CC(c2ccc3c(c2)OCO3)c2cc(O)ccc2O1 (stereo not drawn)	.	-	-	.	-	-
Cc1[nH]n(-c2ccc(Cl)c(Cl)c2)c(=O)c1CCO	22.4µM	-	-	-	-	-
Cc1ccc(CNC(=O)Nc2cccs2)cc1	28.2µM	-	-	-	-	-
